From publication PMC12864922, “TDP-43 directly inhibits mRNA accumulation in neurites through modulation of mRNA stability” come the findings set out here.

In all, about 9,900 sequences were measured (“r (bound/input frequency ratio)”: median about 0.7, highest 2% from about 6.5 on). Only a selection was taken, and the highest values are over-represented in it overall.

First the molecules themselves.
B1: ENSMUSG00000031028.156|Tub (ssRNA)
RNA: GGGAGUUCUACAGUCCGACGAUCGCUUCGAUAUCCGCAUGCUAAGCUCCCAUUAUUGCCAGCAUGCCAUGAUCAGUGAGGGCUGUGUGCCAUGCUUAGGGGGAUGGCGCAGGGUGAGGGGAGCAGAGGAUAUUUUAGGGCCACAAGAGCUCAGAGGUAGCGGACCUCUGUGUGGUUCACCAACAGCAAUGCUGAUCCCUGAGUAUAGGGCACAUGUCUCUUGGUUACCUCACUGGUUAAUGGCAGAGUUGAGAACCUCAAAUUCUUUUGUUCCUACUGUUGCCCAGAAACUAGACUCUCUGACCUCUUGCGGUCGCACUAGUGUGGAAUUCUCGGGUGUCAAGG
B2: ENSMUSG00000031028.651|Tub (ssRNA)
RNA: GGGAGUUCUACAGUCCGACGAUCGCUUCGAUAUCCGCAUGCUAGCUGAAAUGUAGAGUGUUCUAUAGAGCAUCUCAGUAGCAUAGAAGGAGAAGCCCAGCUCCAACCUCCUGGACCCCAUACUGGUGACCAGCUUGGUGAGGACAGGCAAAAUUUCUCUAGCUGAGAGCACACUUAGCCAGUUUUCACGCCUAGAACAUAUAUGUCGAUUUGCACAUGAUUGUCUUUUCCUAUUUUGGAGUGGUCAGACAUUUUAUUUUUGUUCAAAAUUAUCUGGAGUUUUAGACAAACUUGCAAAACUGUGCUCUUGCGGUCGCACUAGUGUGGAAUUCUCGGGUGUCAAGG
B3: ENSMUSG00000090935.711|Synj2bp (ssRNA)
RNA: GGGAGUUCUACAGUCCGACGAUCGCUUCGAUAUCCGCAUGCUAAAGAACUGGGCUAAGUCCAGAGCUCUGCUCUCUGAGCAUCUGCCCCAGAUACAGAGGCAGAGUAUGAAGUGGAACAUUGUUUUAUUCCUAGGUGCUCAGGACAGACUGAUCAACCUCCAGUAACAUAUGUGGUUAGUAAGUGCUUCAGCUUGUGUAGCCAUUAAUAACCAAGUCAUAGGAUUGUGAAUCUAAAAUACUCCUGGGUAAAAUUUGUAUUAGAAUGGAAAAAAAAAUGAGGGUCAGAAAGGUGAGCUAACUUCCUCUUGCGGUCGCACUAGUGUGGAAUUCUCGGGUGUCAAGG
B4: ENSMUSG00000029636.217|Wasf3|154:158;247:254 (ssRNA)
RNA: GGGAGUUCUACAGUCCGACGAUCGCUUCGAUAUCCGCAUGCUAAUAAGUCUGUGAUAUCCGCAGGCUUGGGUUACAGGGAGGACCUUGCAGAGGGACCAGGACACUGCCUUCCCUUAGGUGCAUUAUUUACGUGGCCUGCAGCUCUUAAUAUCUCUCACUGUUUAUGAAAAGAAAGAUUCAGAUCCGGGGUGACAUACACACAGUUGACAGGGAAUGCCUGUGGGAUAAUUAAAAAUGGUUUUUGCUCAUGAGUUUGGGAUGUCACCCAGCCGCCCACAUCGCCUGCUAACACACACGACGCCCUCUUGCGGUCGCACUAGUGUGGAAUUCUCGGGUGUCAAGG
B5: ENSMUSG00000031028.206|Tub (ssRNA)
RNA: GGGAGUUCUACAGUCCGACGAUCGCUUCGAUAUCCGCAUGCUACCAGAGAUGAAACCCCUCCGAGUUAAUGUAUAAGGUUGGAAACCUUUCAGUAGGGAAUCAGGCAGUUCCCUGUUGAAAGUUGUCUGAGUUUUUGCACACCAUUCUGAUCUGAUGUGGCCUGUGCCUGGCUCCUCUAUGAGGACUUCGAGCUGUGCACAGACCUUAGCAGGACCACUGCACACUUUGUGUCUGUGUGACAGGCAGCCCAAGGGUUCUGGGGCUGGGCUUGGACACGCCCUCCAUUGGGAUGGCACCACUCACUCUUGCGGUCGCACUAGUGUGGAAUUCUCGGGUGUCAAGG
B6: ENSMUSG00000058297.231|Spock2 (ssRNA)
RNA: GGGAGUUCUACAGUCCGACGAUCGCUUCGAUAUCCGCAUGCUAAACCAUGCCCCAGACUCUAUUUAAAGCCCUAUAGCAUAUAUGAAUAGAGAACGGUGUAUCUAUCAGAGGGGACCACACUGAGCAGCUAGGCCCUGAUGCCAUGCCUCAGCACGCCCUCAGACCUCCAGGCCGGGUGGAAGGGGCUUUUACCCAGAUGUCCUGUGGGGUUUUGUGUGUCUAUUGCUCCCCACUUCCCCCUCUCAAAGGAAAUUUCCUUGAUAUAUUUGAUGAAGAAUUCCUUACCUGGGCCUCUGAUACCCCUCUUGCGGUCGCACUAGUGUGGAAUUCUCGGGUGUCAAGG
B7: ENSMUSG00000061578.43|Ksr2|85:91;96:100 (ssRNA)
RNA: GGGAGUUCUACAGUCCGACGAUCGCUUCGAUAUCCGCAUGCUAAGCCACAGACUGAGCACACCACCUCGGACUGUGGAGACCAAGACACAUGCCCAGUGGGCAGACUCAGACUCACACGCUGGACCACACACACCGCAACACACUACACAUGGACAGGGCCAACUGCUAUCCUUCUGCCUGGACGAGCCAGCUGUGGAGUGUCCCAGCUGUGCUAUCCUGGAACACAGAACCAGGAUGGAACCAGAAACAAUACACCUGCUCCGUUGUCAAGGCUUCUAGGCCAAGGUCAGGGUAGGGAGGUGCUCUUGCGGUCGCACUAGUGUGGAAUUCUCGGGUGUCAAGG
B8: ENSMUSG00000029636.220|Wasf3 (ssRNA)
RNA: GGGAGUUCUACAGUCCGACGAUCGCUUCGAUAUCCGCAUGCUACAGGCUUGGGUUACAGGGAGGACCUUGCAGAGGGACCAGGACACUGCCUUCCCUUAGGUGCAUUAUUUACGUGGCCUGCAGCUCUUAAUAUCUCUCACUGUUUAUGAAAAGAAAGAUUCAGAUCCGGGGUGACAUUGUGUCAGUUGACAGGGAAUGCCUGUGGGAUAAUUAAAAAUGGUUUUUGCUCAUGAGUUUGGGAUGUCACCCAGCCGCCCACAUCGCCUGCUAUGUGUGUGGACGCCUGUCCGCUUGGCCAGCUACUCUUGCGGUCGCACUAGUGUGGAAUUCUCGGGUGUCAAGG
B9: ENSMUSG00000029636.163|Wasf3 (ssRNA)
RNA: GGGAGUUCUACAGUCCGACGAUCGCUUCGAUAUCCGCAUGCUACAUGGAAGCUUGGCUUUAGCUGAGAGAUGCCACCAGCUGUUCACAACCCAUGGUGCUGUGGCUAGAUUCCUGCUCAGUCUCUCAAACAGGGCCACACCCCUCCUGAAGCACAGCUCUCUUCUCUCCUGUUGUCGGCACAUUUUCAAUUUUAAAAAGUACCUCACAAGAUAAACUUGAUUCAGCCAGUUGCCCGGGCAGAGACCUGACUUCCCCUCUCCUGCCCUGAUCCUUUUUACCAAAUGGCGAUUCCAUAGUCCUGGCUCUUGCGGUCGCACUAGUGUGGAAUUCUCGGGUGUCAAGG

TDP-43, sequence (Q13148 whole entry): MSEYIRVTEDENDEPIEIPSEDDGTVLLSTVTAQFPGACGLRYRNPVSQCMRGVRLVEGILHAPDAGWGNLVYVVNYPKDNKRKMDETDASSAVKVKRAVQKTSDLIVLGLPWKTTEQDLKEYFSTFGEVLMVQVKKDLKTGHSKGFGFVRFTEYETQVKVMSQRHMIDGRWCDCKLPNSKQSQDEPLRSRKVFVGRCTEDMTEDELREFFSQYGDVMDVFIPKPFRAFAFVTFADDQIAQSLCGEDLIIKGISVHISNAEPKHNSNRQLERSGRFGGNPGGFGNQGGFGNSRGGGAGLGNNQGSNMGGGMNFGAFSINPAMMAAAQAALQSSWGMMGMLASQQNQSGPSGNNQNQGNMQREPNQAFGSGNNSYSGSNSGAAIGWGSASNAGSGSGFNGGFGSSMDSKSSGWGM

This assay has as its target TDP-43 (Homo sapiens, UniProt Q13148 1-414). Kind of assay: RNA Bind-n-Seq with designed 260-mer pool; 25 mM Tris-HCl, 150 mM KCl, 3 mM MgCl2, BSA (printed 500 mg/mL), 20 units/mL SUPERase IN; pH not stated; 500 nM RNA pool, 1 h, 4 C; TDP-43 5, 50, 500 nM; high values mean tight binding. Particulars: protein: recombinant; tags: SBP (GST cleaved off with PreScission; pGEX-GST-SBP). Put shortly:
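The incubation lasted 1 h at 4 °C and used 500 nM of an in vitro-transcribed 260-nt 3′ UTR oligo pool with recombinant SBP-tagged TDP-43 at 5, 50 or 500 nM immobilized on streptavidin beads. It took place in 25 mM Tris-HCl, 150 mM KCl, 3 mM MgCl2, BSA and SUPERase IN. Bound RNA was washed, eluted with biotin, converted to cDNA, PCR-amplified and sequenced to give R, each oligo's normalized abundance in the bound sample divided by that in input. Two independent protein batches provided the duplicates.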
As to B1, the binding signal is 0.518 R (bound/input frequency ratio).

Regarding B2, the binding signal is 0.18 R (bound/input frequency ratio).

Take B3: the binding signal was 1.47 R (bound/input frequency ratio).

For the molecule B4, the binding signal was 1.49 R (bound/input frequency ratio).

Regarding B5, the binding signal is 1.26 R (bound/input frequency ratio).

Consider B6, for which the binding signal was 0.453 R (bound/input frequency ratio).

Take B7: the binding signal is 0.525 R (bound/input frequency ratio).

As to B8, the binding signal is 3.17 R (bound/input frequency ratio).

With B9, the binding signal is 0.217 R (bound/input frequency ratio).
